The full ranking holds about 33,000 sequences; the median of “E-score (-0.5 to 0.5)” is about -0.0014, and the highest 2% start at about 0.25. The sample as a whole holds a higher share of the highest values than the screen did.
Each sequence was assayed against T1, Cad1 (UniProt P24813) (assay: PBM E-score (8-mer binding enrichment) (E-score (-0.5 to 0.5)); higher = stronger / more preferred TF binding). Settings: protein concentration: 100 nM; construct: GST-full length.
T1 sequence: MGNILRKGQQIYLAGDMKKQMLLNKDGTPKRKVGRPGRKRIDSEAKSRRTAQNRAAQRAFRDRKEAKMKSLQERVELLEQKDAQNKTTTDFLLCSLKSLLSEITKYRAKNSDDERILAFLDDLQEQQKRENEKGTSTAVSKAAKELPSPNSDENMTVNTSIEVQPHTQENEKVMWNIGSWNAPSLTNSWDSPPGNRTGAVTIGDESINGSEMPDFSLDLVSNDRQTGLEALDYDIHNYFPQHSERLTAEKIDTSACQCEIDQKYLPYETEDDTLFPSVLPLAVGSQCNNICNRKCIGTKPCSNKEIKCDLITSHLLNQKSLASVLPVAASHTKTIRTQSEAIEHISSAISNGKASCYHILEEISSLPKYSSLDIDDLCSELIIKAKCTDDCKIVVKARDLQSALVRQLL
Experimental: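 Universal 'all 10-mer' protein binding microarrays (Agilent AMADID 015681) probed with GST-tagged S. cerevisiae TFs (full-length or DBD) made by in vitro transcription/translation (PURExpress), about 100-200 nM. Bound TF was detected with fluorescent anti-GST. Each ungapped 8-mer (which stands for itself and its reverse complement) is scored by the PBM enrichment score (E-score), a modified Wilcoxon-Mann-Whitney statistic from -0.5 to +0.5, computed with the Universal PBM Analysis Suite. Scale: above 0.35 generally sequence-specific binding.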

| Sequence | PBM E-score |
| --- | --- |
| ATAAGCAT | 0.0827 |
| ACACGCGG | 0.0311 |
| GGCCTCAA | -0.0369 |
| CTGTCCGA | 0.189 |
| AGGTGTAG | -0.128 |
| AATTATGT | 0.167 |
| AATATTGG | 0.0135 |
| TAATCGGA | 0.152 |
| ATTAATCG | 0.234 |
| CCCTGTGA | -0.161 |
| AATATCCC | -0.00553 |
| ATAAAACA | 0.0107 |
| CTATTAAA | 0.00283 |
| GCTAATGA | -0.0534 |
| ATCAGCAG | 0.191 |
| ACATAATC | 0.309 |
| CTCCCGCC | -0.163 |
| ATAAGCAA | 0.296 |
| ATTGTCCG | 0.271 |
| CTTATACC | 0.0668 |
| GGAGCACC | -0.0566 |
| ACGCTGTC | -0.187 |

| Sequence | PBM E-score |
| --- | --- |
| ACCCGGCG | -0.12 |
| TAATAATA | 0.29 |
| AAGTTGCT | 0.0232 |
| CAACATAA | 0.255 |
| CCTCAACA | 0.0958 |
| GTAAATTA | -0.053 |
| CTCCATAC | -0.104 |
| CGCGATTC | 0.268 |
| CCATGCAG | -0.0439 |
| ACCATCCG | -0.081 |
| AATTATGA | 0.297 |
| CTAAAATA | 0.0866 |
| ACGCCTCT | -0.183 |
| ACATCATA | 0.105 |
| GCTTATCA | 0.0614 |
| AACCCCGC | -0.159 |
| AATTACAG | 0.161 |
| CACTAAGC | 0.0972 |
| CTCGCGAA | 0.0936 |
| ATGCGACC | 0.0488 |
| CAGCGCTC | 0.153 |
| CCCCTATA | -0.144 |

| Sequence | PBM E-score |
| --- | --- |
| AGTCGGCG | 0.0599 |
| ACTCCACT | -0.0657 |
| AATAGGGT | 0.0291 |
| AAAAAAAC | 0.121 |
| TTACGCAA | 0.268 |
| ATCAGCAT | 0.192 |
| CCCAAAAA | -0.0252 |
| AACTTGAC | 0.0523 |
| AGCGGACC | -0.113 |
| GAATCGTA | 0.0597 |
| ACTGTTTG | -0.0907 |
| CTACTTCA | -0.0482 |
| GTAATTTA | 0.267 |
| GCATCATA | 0.296 |
| CGTTACGA | 0.111 |
| ATCGATTG | 0.299 |
| GTTGGTAA | 0.19 |
| ACATGACA | 0.159 |
| AGGCAGGG | -0.133 |
| GCCAACAA | -0.0504 |
| GCGGAGAC | 0.267 |
| AGAACCAA | -0.131 |

| Sequence | PBM E-score |
| --- | --- |
| CTCGATTA | 0.276 |
| AAGAGCCA | 0.0145 |
| ATTTATAC | 0.226 |
| CACATAAG | 0.00562 |
| CAGCGCTG | 0.263 |
| TTAACAAA | 0.0927 |
| AACTGATA | 0.0697 |
| ACTGACTA | 0.116 |
| ACAAGCGG | 0.0904 |
| CGAGCGAG | 0.258 |
| AACAGCGC | 0.0746 |
| TATCGCGA | 0.259 |
| CTAGCTAA | -0.0595 |
| CATATCAG | -0.00093 |
| AGAAAGCC | -0.051 |
| CATCGATG | 0.169 |
| AACGGGGT | -0.13 |
| GCATGACA | 0.0476 |
| ATAATGAA | 0.166 |
| CTTAGAGC | -0.0659 |
| CTCAGCCC | -0.21 |

Source: the supplement of paper PMC3334620
